# The supplement of paper PMC8728848
# Only a selection was taken, and the strongest signals are over-represented in it overall.
# System: Neu5Ac(a2-6)Gal
# Assay: glycan array binding signal (z-score within array); higher = stronger binding
# Settings: glycan notation: IUPAC condensed, linker removed
# Outline: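 Glycan array data were curated from 3228 arrays in the Consortium for Functional Glycomics database and kept only where the protein sequence was available. Glycan names were converted to IUPAC-condensed notation, and columns mapping to the same glycan were averaged. The binding signal is a within-array Z-score, averaged across arrays of the same protein sequence at different concentrations or buffers and across linkers. Negative Z-scores can be read as non-binding.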
# PILRa (Mus musculus), Q2YSF3, sequence (Q2YSF3 entry or part of it): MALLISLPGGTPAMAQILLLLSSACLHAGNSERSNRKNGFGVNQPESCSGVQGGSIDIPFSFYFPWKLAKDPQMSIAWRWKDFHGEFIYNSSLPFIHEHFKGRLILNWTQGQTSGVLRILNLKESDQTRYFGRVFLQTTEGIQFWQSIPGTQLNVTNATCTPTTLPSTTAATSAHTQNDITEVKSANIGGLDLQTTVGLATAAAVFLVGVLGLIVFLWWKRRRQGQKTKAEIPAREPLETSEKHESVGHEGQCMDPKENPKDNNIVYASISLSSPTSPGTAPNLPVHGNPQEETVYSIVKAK
# Regenerating Gene IV (Homo sapiens), Q9BYZ8, sequence (Q9BYZ8 whole entry, looked up): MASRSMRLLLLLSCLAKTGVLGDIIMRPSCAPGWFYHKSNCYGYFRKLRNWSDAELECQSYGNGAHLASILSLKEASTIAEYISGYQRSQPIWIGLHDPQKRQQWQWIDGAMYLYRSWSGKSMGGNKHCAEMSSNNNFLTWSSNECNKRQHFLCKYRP
row,Substance,glycan array binding signal (z-score)
1,"HARE (Homo sapiens), Q8WWQ8",-0.26
2,"PILRa (Mus musculus), Q2YSF3",2.04
3,"Regenerating Gene IV (Homo sapiens), Q9BYZ8",0.693
